PLCb3 inh = blocks human PLC-beta3 enzyme activity; 370,000 compounds, 0.18% hits; Purified PLC-beta3, fluorogenic substrate, fluorescence; inhibition, % at 12.2 µM; AID 720704;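 also: 0% = median of compound wells on plate and 100% = full blocker control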
LEDGF integ inh = blocks HIV-1 LEDGF/p75-dependent DNA integration. TR-FRET IN-LEDGF/p75 DNA integration, Eu/Cy5. inhibition, % at 3.7 µM. 370,000 compounds, 0.64% hits. AID 743269;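 active = inhibition above the screen-wide mean plus 3 SD, cut at about 13% in these data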;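 also: signal is the Cy5 over europium emission ratio at 671 and 618 nm; 0% = plate median of compound wells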
PLCg1 inh = blocks human PLC-gamma1 enzyme activity; P19174; purified PLC-gamma1, fluorogenic substrate, fluorescence; inhibition, % at 12.2 µM; 370,000 compounds, 0.84% hits; AID 720700; in the data active = inhibition above about 9.5%
MBD2 inh = MBD2-methylated oligo binding inhibition | TR-FRET, MBD2 binding to methylated oligonucleotide | Q9UBB5 | inhibition, % at 4.4 µM | 370,000 compounds, 0.31% hits; in the data active = inhibition above about 13%
Target sequence (Q9UBB5 whole entry, looked up): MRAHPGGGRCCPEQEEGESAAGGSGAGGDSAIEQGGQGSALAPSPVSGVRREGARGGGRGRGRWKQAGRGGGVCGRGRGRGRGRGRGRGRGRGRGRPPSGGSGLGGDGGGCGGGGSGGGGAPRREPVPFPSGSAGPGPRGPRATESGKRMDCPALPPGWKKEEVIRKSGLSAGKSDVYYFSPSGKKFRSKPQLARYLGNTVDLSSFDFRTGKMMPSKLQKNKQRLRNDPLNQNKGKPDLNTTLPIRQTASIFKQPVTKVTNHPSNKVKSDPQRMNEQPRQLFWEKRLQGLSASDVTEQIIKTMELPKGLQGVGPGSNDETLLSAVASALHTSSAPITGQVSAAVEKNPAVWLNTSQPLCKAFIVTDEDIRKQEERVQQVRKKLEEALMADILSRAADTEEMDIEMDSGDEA
UHRF1 binding = blocks human UHRF1 binding to methylated DNA; AID 687016; Q96T88; 370,000 compounds, 0.75% hits; UHRF1 binding to methylated oligo, TR-FRET; inhibition, % at 4.4 µM; in the data active = inhibition above about 21%;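 also: UHRF1 SRA domain binding a hemimethylated CpG hairpin DNA probe; 0% = median of test compound wells and 100% = reference inhibitor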
PLCg1 ctr = PLC-gamma1 inhibition, counter-screen for PLC-beta3 hits | shares compounds with PLCg1 inh | purified PLC-gamma1, fluorogenic substrate, fluorescence | inhibition, % at 12.3 µM | 3,300 compounds, 3.1% hits; in the data active = inhibition above about 9.5%
PLCb3 confirm = human PLC-beta3 inhibition, confirmation. shares compounds with PLCg1 inh. purified PLC-beta3, fluorogenic substrate fluorescence. inhibition, % at 12.3 µM. 3,300 compounds, 1% hits. AID 743261
Active calls of the source: *. In the library only some 2.4% were active in any assay of this set; here they are far more common. Rule as the data show it, unless noted: active = inhibition above about 11%; inactive = the rest.

How did COc1cccc2c1[C@H](/C=C/c1ccccc1)[C@@H]([C@H](O)COC(C)=O)OC2 do in these assays?
PLCb3 inh: 2; LEDGF integ inh: 0; PLCg1 inh: 1; MBD2 inh: -2; UHRF1 binding: -1

What do the screens show for `O=C(Nc1ccccc1)OCCN1C(=O)CCC12CCC(c1ccccc1)CC2` (stereo not drawn)?
PLCb3 inh: 0; LEDGF integ inh: 1; PLCg1 inh: 4; MBD2 inh: 3; UHRF1 binding: -3

What do the screens show for `S=c1[nH]nc(-c2cc(-c3ccccc3)n[nH]2)n1N=Cc1c[nH]c2ccccc12`?
PLCb3 inh: -2; LEDGF integ inh: -3; PLCg1 inh: 0; MBD2 inh: -1; UHRF1 binding: 1

Results for CCOc1ccc(-n2c(SCC(=O)Nc3ccc(S(=O)(=O)Nc4nccs4)cc3)nnc2-c2ccncc2)cc1 ?
PLCb3 inh: -4; LEDGF integ inh: 1; PLCg1 inh: 0; MBD2 inh: 2; UHRF1 binding: 1

Results for Clc1ccccc1-c1nnc2sc(C3COc4ccccc4O3)nn12 (stereo not drawn) ?
PLCb3 inh: -4; LEDGF integ inh: -1; PLCg1 inh: 11*; MBD2 inh: 2; UHRF1 binding: 6; PLCg1 ctr: -5; PLCb3 confirm: -22

What do the screens show for `C=CC[C@@H](CC(=O)N[C@H](CO)Cc1ccccc1)C(=O)N[C@@H](COC(=O)[C@@H](CC=C)CC(=O)OC(C)(C)C)Cc1c[nH]c2ccccc12`?
PLCb3 inh: 3; LEDGF integ inh: 0; PLCg1 inh: 12*; MBD2 inh: 1; UHRF1 binding: 5; PLCg1 ctr: -5; PLCb3 confirm: 2

How did CCc1ccc(OCCOCC(O)CN(CCO)CCO)cc1 (stereo not drawn) do in these assays?
PLCb3 inh: 11*; LEDGF integ inh: 0; PLCg1 inh: 4; MBD2 inh: -2; UHRF1 binding: -2; PLCg1 ctr: -10; PLCb3 confirm: -5

What do the screens show for `CC[C@H](CCC(=O)N(c1ccccc1)c1ccccc1)C1CC1`?
PLCb3 inh: 3; LEDGF integ inh: 2; PLCg1 inh: -1; MBD2 inh: -4; UHRF1 binding: 2

What do the screens show for `C=C(C)COc1ccc(-c2n[nH]c(C)c2Oc2ccccc2OC)c(O)c1`?
PLCb3 inh: 1; LEDGF integ inh: -3; PLCg1 inh: 1; MBD2 inh: -4; UHRF1 binding: 1

Results for Cc1ccc(OCC(=O)Nc2cccc(S(=O)(=O)N3CCCCC3)c2)c([N+](=O)[O-])n1 ?
PLCb3 inh: 4; LEDGF integ inh: 5; PLCg1 inh: 4; MBD2 inh: 0; UHRF1 binding: 0

What do the screens show for `Cn1cccc1C(=O)OCC(=O)Nc1cccc(S(=O)(=O)N2CCOCC2)c1`?
PLCb3 inh: 0; LEDGF integ inh: 10; PLCg1 inh: 11*; MBD2 inh: 0; UHRF1 binding: 0; PLCg1 ctr: -4; PLCb3 confirm: -1

Results for Cc1ccc([C@H](C)NC(=O)C2=C(N)N(S(=O)(=O)c3ccc(C)cc3)C(C(=O)c3ccccc3)C2c2ccccc2Cl)cc1 (stereo partly drawn) ?
PLCb3 inh: 2; LEDGF integ inh: 1; PLCg1 inh: 0; MBD2 inh: 4; UHRF1 binding: -1

Results for O=C(O)c1ccc2c(c1Nc1ccccc1)C(=O)c1ccccc1C2=O ?
PLCb3 inh: 2; LEDGF integ inh: 3; PLCg1 inh: 10*; MBD2 inh: -25; UHRF1 binding: -12; PLCg1 ctr: 4; PLCb3 confirm: 4

How did CCC(C(=O)O)N1C(=O)/C(=C/c2cccn2C)SC1=S (stereo not drawn) do in these assays?
PLCb3 inh: -10; LEDGF integ inh: 8; PLCg1 inh: 3; MBD2 inh: -18; UHRF1 binding: -16

How did CC(C)CN1C(=O)[C@]2(CC(=O)N(C)C2c2ccccc2)c2cc(-n3cc(C4=CCCCC4)nn3)ccc21 (stereo partly drawn) do in these assays?
PLCb3 inh: 0; LEDGF integ inh: -2; PLCg1 inh: -2; MBD2 inh: -1; UHRF1 binding: -1

How did O=C(NC(=S)NCCCN1CCOCC1)c1ccc(Br)cc1 do in these assays?
PLCb3 inh: 3; LEDGF integ inh: 6; PLCg1 inh: -3; MBD2 inh: -4; UHRF1 binding: -1

Results for Cc1ccc([C@H]2N[C@]3(CCCN(Cc4ccco4)C3=O)[C@H]3C(=O)N(Cc4ccccc4)C(=O)[C@@H]23)cc1 ?
PLCb3 inh: 3; LEDGF integ inh: 2; PLCg1 inh: 12*; MBD2 inh: -1; UHRF1 binding: 3; PLCg1 ctr: 0; PLCb3 confirm: -4

How did C/C(=N/NC(=O)c1cccs1)c1ccc(NC(=O)COc2ccc(Cl)cc2Cl)cc1 do in these assays?
PLCb3 inh: 12*; LEDGF integ inh: 0; PLCg1 inh: 0; MBD2 inh: -3; UHRF1 binding: 2; PLCg1 ctr: -28; PLCb3 confirm: -28

Results for CN1CCOc2ccc(S(=O)(=O)NCCc3ccc(Cl)cc3)cc21 ?
PLCb3 inh: -7; LEDGF integ inh: 7; PLCg1 inh: 13*; MBD2 inh: 5; UHRF1 binding: 30*; PLCg1 ctr: 4; PLCb3 confirm: 0

What do the screens show for `COc1ccc([N+](=O)[O-])cc1NC(=O)/C=C/C(=O)O`?
PLCb3 inh: 2; LEDGF integ inh: 0; PLCg1 inh: 4; MBD2 inh: 1; UHRF1 binding: 5

Results for CCCC(O)(c1ccc(Cl)cc1)C(CN1CCOCC1)c1ccccc1 (stereo not drawn) ?
PLCb3 inh: 3; LEDGF integ inh: 4; PLCg1 inh: 11*; MBD2 inh: 7; UHRF1 binding: 4; PLCg1 ctr: 5; PLCb3 confirm: 2

How did COC(=O)c1cc(-c2cccc3c2sc2ccccc23)c(=O)n2c1CCC2 do in these assays?
PLCb3 inh: -5; LEDGF integ inh: -5; PLCg1 inh: 41*; MBD2 inh: 1; UHRF1 binding: 1; PLCg1 ctr: -35; PLCb3 confirm: -28

Results for CC1CCC2(CC1)CCN(CCCOC(=O)Nc1cccc(C(F)(F)F)c1)C2=O (stereo not drawn) ?
PLCb3 inh: -2; LEDGF integ inh: 0; PLCg1 inh: -2; MBD2 inh: 4; UHRF1 binding: 1

Results for CN(C)c1cccc(/C=C2\CC3(OC(=O)c4ccco4)CCCN2C3)c1 (stereo not drawn) ?
PLCb3 inh: -2; LEDGF integ inh: -1; PLCg1 inh: 0; MBD2 inh: 3; UHRF1 binding: -2

How did CCOC(=O)N1CCN(C(=O)COc2ccccc2Cl)CC1 do in these assays?
PLCb3 inh: 10; LEDGF integ inh: 4; PLCg1 inh: 9.5*; MBD2 inh: -3; UHRF1 binding: 6; PLCg1 ctr: 1; PLCb3 confirm: 3

Results for COc1ccc(Br)cc1C=NNC(=O)c1ccncc1 ?
PLCb3 inh: -13; LEDGF integ inh: -6; PLCg1 inh: -12; MBD2 inh: -2; UHRF1 binding: -2

From PubChem BioAssay
